In PubChem BioAssay (NCATS):
Several values for one entry are separate records, joined by “and”; a condition that tells them apart may be missing. Equal values may be shown once. Inconclusive results are not listed. Activity calls are given as the source filed them. Unless noted, calls follow the shape of the dose curve; as a rule, active = well fitted curve in the direction sought with a large enough effect; inconclusive = small, poorly fitted or top-dose-only effect, or another doubt; inactive = no such curve, though single readings can be large; an effect the other way counts as inactive or inconclusive.

What was measured:
[1] = Validation of Assay for Modulators of Lamin A Splicing (AID 1459; active = well fitted curve in the direction sought with a large enough effect in the signal ratio; the % refers to the signal ratio;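 also: cells exposed to compound for two days before reading; 0% is about no effect; ratio rise marks activators and ratio drop marks inhibitors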)
Summary of the method: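 S3 HeLa cells stably expressing a lamin A-EGFP splicing minigene and DsRed2 were seeded at 600 cells/well in Opti-MEM with 2% FBS, pin-dosed, and incubated 48 hrs at 37 °C, 5% CO2. Laser-scanning cytometry (488 nm) gave GFP/RFP total intensity ratio.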

[2] = qHTS Assay for Lipid Storage Modulators (AID 1519; calls by dose curve; as to activity change, negative = inhibition: % is scaled to controls: 0 for no effect and ±100 for the full control effect); settings: Drosophila S3 cells, BODIPY lipid droplet/cell ratio, laser cytometry, cells loaded with oleic acid
Summary of the method: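 Cells seeded at 5,000 per well were treated with compounds over a concentration series and loaded with oleic acid (400 uM, as added). Lipid droplet fluorescence (488 nm excitation, 500-530 nm channel) was read by laser-scanning cytometry and normalized to 20 uM Triacsin C.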

[3] = target: DNA repair nuclease/redox regulator APEX1 (Homo sapiens) (UniProt P27695); assay: qHTS Validation Assay for Inhibitors of the Human Apurinic/apyrimidinic Endonuclease 1 (APE1) (AID 1705; also: potency is read from the fitted curve at half-maximal effect;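 as to activity change, negative = inhibition: TAMRA fluorescence gain over two minutes as APE1 cuts a quenched THF abasic duplex; % is scaled to controls: 0 for no effect and ±100 for the full control effect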)
Summary of the method: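 Human APE1 was preincubated with compound for 15 min at room temperature, then 50 nM (final) THF-abasic double-stranded DNA substrate bearing 5'-TAMRA and 3'-BHQ-2 was added. Incision-driven fluorescence rise (ex 525/em 598 nm) was read kinetically.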

[4] = Counterscreen for APE1 Inhibitors: Fluorescent Dye Displacement Validation Assay (AID 1707);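 also: plate controls were ThO with dsDNA and no compound for no effect and ThO without dsDNA for full effect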
Summary of the method: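 Counterscreen flags promiscuous DNA binders: compounds displacing ThO from duplex DNA (abasic THF site, 50 nM) reduce 540 nm emission (480 nm excitation). ThO 250 nM final; Tris-HCl pH 7.5 with NaCl, MgCl2 and Tween-20.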

[5] = target: Endonuclease 4 (Escherichia coli (strain K12)) (UniProt P0A6C1); assay: Counterscreen for APE1 Inhibitors: qHTS Validation Assay for Inhibitors of Endonuclease IV (AID 1708); also: % is scaled to controls: 0 for no effect and ±100 for the full control effect
Summary of the method: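 The reaction buffer contained 50 mM Tris-HCl pH 7.5, 50 mM NaCl, 2 mM MgCl2, 1 mM DTT and 0.01% Tween-20. Incision of a 50 nM fluorophore/quencher THF substrate by 2 nM enzyme was measured kinetically.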

[6] = qHTS for differential inhibitors of proliferation of Plasmodium falciparum line 7G8 (AID 1815);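 also: parasite growth measured after three days of incubation; plate controls were vehicle wells for no effect and reference inhibitor wells for full effect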
[7] = qHTS for differential inhibitors of proliferation of Plasmodium falciparum line GB4 (AID 1816); settings: Potency: Plasmodium falciparum GB4 proliferation inhibition;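 also: parasite growth measured after 72 h incubation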; also: potency is read from the fitted curve at half-maximal effect;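 as to activity change, negative = inhibition: 0% = vehicle DMSO and -100% = reference inhibitor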
[8] = qHTS for differential inhibitors of proliferation of Plasmodium falciparum line 3D7 (AID 1876);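 also: parasite growth measured after three days of culture; 0% = vehicle wells and -100% = reference inhibitor wells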
[9] = qHTS for differential inhibitors of proliferation of Plasmodium falciparum line D10 (AID 1877);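 also: parasites grown with compound for 72 h before DNA staining; plate controls were vehicle wells for no effect and reference inhibitor wells for full effect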
[10] = qHTS for differential inhibitors of proliferation of Plasmodium falciparum line Dd2 (AID 1882); settings: Potency: Plasmodium falciparum Dd2 proliferation inhibition;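 also: compound exposure of 72 h on infected erythrocytes; plate controls were DMSO vehicle for no effect and 0.29 µM artemisinin for full effect; nearly all actives have a fitted effect of over 65% in size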
Summary of the method: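 RBC culture, 0.3% parasitemia / 2.5% Hct final; cpd added by pin tool in DMSO; 72 h, 37 C, 5% CO2; lysis buffer + SYBR Green I, o/n RT dark; FI 485/535; norm. to artemisinin 0.29 uM and DMSO.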

[11] = qHTS for differential inhibitors of proliferation of Plasmodium falciparum line W2 (AID 1883); settings: Potency: Plasmodium falciparum W2 proliferation inhibition;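 also: parasites grown with compound for 72 h before lysis and staining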; also: potency is read from the fitted curve at half-maximal effect;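 as to activity change, negative = inhibition: 0% = vehicle wells and -100% = control inhibitor wells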
[12] = qHTS for differential inhibitors of proliferation of Plasmodium falciparum line HB3 (AID 1886); settings: Potency: Plasmodium falciparum HB3 proliferation inhibition;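 also: parasites grown with compound for 72 h before SYBR Green readout; plate controls were vehicle for no effect and reference inhibitor for full effect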
[13] = qHTS Assay for Modulators of Human Peripheral Myelin Protein 22 (PMP22) Expression/Activity (AID 1967; active = well fitted curve in the direction sought with a large enough effect in the signal ratio; the % refers to the signal ratio;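 also: 0% = untreated cells and 100% end not stated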)
Summary of the method: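 MSC80 mouse Schwann cells stably carrying Pmp22 promoter–green click beetle luciferase plus EF-alpha–red luciferase control were dosed for 24h at 37 °C. Dual-colour luminescence was filter-overlap corrected; %Activity came from green/red ratio versus untreated cells.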

[14] = target: Ferritin light chain (Equus caballus) (UniProt P02791); assay: qHTS Validation Assay for Identification of Novel General Anesthetics (AID 2323); also: % is scaled to controls: 0 for no effect and ±100 for the full control effect
Summary of the method: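 Competitive displacement of profluorescent 1-aminoanthracene (1-AMA, 50% saturated solution in PBS) from 10 uM horse-spleen apoferritin. Compounds incubated 10 min at room temperature; fluorescence read at 380 nm excitation/535 nm emission, normalized to free 1-AMA and complex, fitted with four-parameter Hill equation.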

[15] = target: ATP-dependent DNA helicase Q1 (Homo sapiens) (UniProt P46063); assay: qHTS Validation Assay for Inhibitors of RecQ-Like Dna Helicase 1 (RECQ1) (AID 2353);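 also: plate controls were DMSO vehicle for no effect and enzyme-free control for full effect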
Summary of the method: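 RECQ1T1 50 nM; forked duplex (20 bp + 30-nt ss tails) 200 nM, ATP 2 mM final; pH 8.0, 2 mM MgCl2, 2.5 ug/ml poly(dI-dC); 15 min compound preincubation; discontinuous kinetic read over 2 h at RT.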

[16] = target: alpha-glucosidase (Oryza sativa, rice) (UniProt Q653V4); assay: Counterscreen for Glucocerebrosidase Inhibitors: qHTS Assay for Rice alpha-Glucosidase at pH 5.0 (AID 997);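 also: 0% = full activity with enzyme and -100% = basal without enzyme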
Summary of the method: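 Endpoint fluorogenic assay at pH 5.0: compounds (0.7 nM to 77 uM) titrated against 4 nM rice enzyme and 400 uM 4-MU-alpha-glucoside for 20 min at room temperature; NaOH/glycine stop, read ex 365/em 440 nm, Hill-fitted AC50.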

[17] = target: RecQ-like DNA helicase BLM (Homo sapiens) (UniProt P54132); assay: qHTS Validation Assay for Inhibitors of Bloom's syndrome helicase (BLM) (AID 2364);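 also: plate controls were DMSO vehicle for no effect and enzyme-free control for full effect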
Summary of the method: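 Forked 20-bp duplex substrate (200 nM, TAMRA/BHQ-2) plus 2 mM ATP added after 15 min compound preincubation with 50 nM enzyme, pH 8.0, poly(dI-dC) 2.5 ug/ml. Strand separation followed by fluorescence (525/598 nm) over 2 h, normalized to enzyme-free and DMSO controls.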

[18] = measured here: cell count channel max response
[19] = measured here: lipid channel max response

Sequence of Ferritin light chain (Equus caballus) (P02791 2-175 limits assumed): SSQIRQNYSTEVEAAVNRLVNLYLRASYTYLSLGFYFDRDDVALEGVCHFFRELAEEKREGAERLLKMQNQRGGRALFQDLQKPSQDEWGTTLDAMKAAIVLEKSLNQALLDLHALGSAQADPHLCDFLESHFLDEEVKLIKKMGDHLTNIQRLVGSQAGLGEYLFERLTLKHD
Sequence of DNA repair nuclease/redox regulator APEX1 (Homo sapiens) (P27695 whole entry, looked up): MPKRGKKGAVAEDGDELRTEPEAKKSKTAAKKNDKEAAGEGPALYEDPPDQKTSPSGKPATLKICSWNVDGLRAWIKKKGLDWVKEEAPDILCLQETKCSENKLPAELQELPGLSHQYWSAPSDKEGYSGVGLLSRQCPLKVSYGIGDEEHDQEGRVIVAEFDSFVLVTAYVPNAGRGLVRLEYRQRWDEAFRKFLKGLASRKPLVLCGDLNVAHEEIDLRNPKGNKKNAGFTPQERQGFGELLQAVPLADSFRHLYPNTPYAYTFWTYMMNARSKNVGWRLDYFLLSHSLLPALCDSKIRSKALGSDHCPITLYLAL
Sequence of ATP-dependent DNA helicase Q1 (Homo sapiens) (P46063 whole entry, looked up): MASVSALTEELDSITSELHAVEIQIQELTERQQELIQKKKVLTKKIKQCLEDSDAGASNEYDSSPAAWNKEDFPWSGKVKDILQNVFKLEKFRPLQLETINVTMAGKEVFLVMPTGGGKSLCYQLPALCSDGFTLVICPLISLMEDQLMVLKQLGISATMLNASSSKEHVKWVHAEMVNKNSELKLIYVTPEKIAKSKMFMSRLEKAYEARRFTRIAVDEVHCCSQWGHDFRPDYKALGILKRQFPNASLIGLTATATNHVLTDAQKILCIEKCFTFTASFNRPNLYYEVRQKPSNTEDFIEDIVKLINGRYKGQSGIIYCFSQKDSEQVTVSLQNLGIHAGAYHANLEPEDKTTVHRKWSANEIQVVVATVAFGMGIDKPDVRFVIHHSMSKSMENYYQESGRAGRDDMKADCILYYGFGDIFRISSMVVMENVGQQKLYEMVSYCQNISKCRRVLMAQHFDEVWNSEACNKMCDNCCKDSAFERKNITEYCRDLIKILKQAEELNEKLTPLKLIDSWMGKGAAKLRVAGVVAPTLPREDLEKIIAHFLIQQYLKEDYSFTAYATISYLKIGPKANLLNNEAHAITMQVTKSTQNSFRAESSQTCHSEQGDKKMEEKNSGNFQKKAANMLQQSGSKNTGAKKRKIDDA
Sequence of RecQ-like DNA helicase BLM (Homo sapiens) (P54132 whole entry, looked up): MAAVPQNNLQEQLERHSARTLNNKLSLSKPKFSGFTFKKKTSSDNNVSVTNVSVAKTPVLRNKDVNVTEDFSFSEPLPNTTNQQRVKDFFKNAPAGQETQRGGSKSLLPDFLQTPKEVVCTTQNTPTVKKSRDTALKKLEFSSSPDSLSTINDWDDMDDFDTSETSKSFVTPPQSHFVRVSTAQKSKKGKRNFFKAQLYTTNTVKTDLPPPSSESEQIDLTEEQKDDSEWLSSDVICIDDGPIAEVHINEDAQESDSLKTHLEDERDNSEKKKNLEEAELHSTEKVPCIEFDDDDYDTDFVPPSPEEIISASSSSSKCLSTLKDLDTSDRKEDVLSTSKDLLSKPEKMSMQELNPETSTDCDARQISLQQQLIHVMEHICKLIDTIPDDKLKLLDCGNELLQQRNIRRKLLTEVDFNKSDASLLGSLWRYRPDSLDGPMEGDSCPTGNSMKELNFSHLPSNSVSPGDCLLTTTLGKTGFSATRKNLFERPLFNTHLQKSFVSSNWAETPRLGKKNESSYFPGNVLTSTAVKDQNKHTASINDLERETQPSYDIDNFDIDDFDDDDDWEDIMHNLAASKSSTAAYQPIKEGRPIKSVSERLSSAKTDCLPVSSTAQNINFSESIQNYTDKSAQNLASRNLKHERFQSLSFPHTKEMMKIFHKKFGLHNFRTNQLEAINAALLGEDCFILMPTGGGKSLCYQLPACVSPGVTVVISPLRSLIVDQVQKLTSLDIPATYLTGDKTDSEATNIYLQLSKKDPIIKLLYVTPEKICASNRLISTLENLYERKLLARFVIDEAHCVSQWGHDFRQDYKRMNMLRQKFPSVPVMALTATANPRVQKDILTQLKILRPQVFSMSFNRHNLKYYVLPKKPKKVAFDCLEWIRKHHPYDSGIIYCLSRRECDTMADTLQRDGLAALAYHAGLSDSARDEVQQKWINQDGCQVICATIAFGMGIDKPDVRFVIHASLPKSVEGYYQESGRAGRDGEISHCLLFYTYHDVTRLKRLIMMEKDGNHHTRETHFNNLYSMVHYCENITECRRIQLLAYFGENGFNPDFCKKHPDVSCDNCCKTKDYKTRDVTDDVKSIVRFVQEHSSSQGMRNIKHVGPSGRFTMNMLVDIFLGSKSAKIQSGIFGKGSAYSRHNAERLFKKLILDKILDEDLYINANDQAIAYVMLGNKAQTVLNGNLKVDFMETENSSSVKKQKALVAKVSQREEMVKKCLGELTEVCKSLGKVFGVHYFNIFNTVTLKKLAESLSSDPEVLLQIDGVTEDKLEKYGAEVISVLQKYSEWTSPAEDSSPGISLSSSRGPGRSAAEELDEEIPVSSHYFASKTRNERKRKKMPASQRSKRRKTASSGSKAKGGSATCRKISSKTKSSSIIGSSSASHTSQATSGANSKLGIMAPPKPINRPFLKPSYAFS

NC(C(=O)N[C@@H]1C(=O)N2C(C(=O)O)=C(Cl)CS[C@H]12)c1ccccc1 (stereo not given in full)
-32.3%: max response [2, 19]
inactive: outcome [1] | activity change, negative = inhibition ([2]; at 57.5 µM (top of the series)) -2.36% | Potency [3] | Potency [4] | Potency [5] | Potency [6] | Potency [7] | Potency [8] | Potency [9] | Potency [10] | Potency [11] | Potency [12] | outcome [13] | Potency [14] | Potency [15]
-29.4%: max response [2, 18]

N[C@@H](CCCC(=O)O)C(=O)O
-26.7%: max response [2, 18]
inactive: outcome [1] | activity change, negative = inhibition ([2]; at 57.5 µM (top of the series)) 0.27% | Potency [3] | Potency [4] | Potency [5] | Potency [6] | Potency [7] | Potency [8] | Potency [9] | Potency [10] | Potency [11] | Potency [12] | outcome [13] | Potency [14] | Potency [15]
-26.8%: max response [2, 19]

CCCn1c(=O)c2c(ncn2C)n(CCC)c1=O
inactive: outcome [16] | outcome [1] | activity change, negative = inhibition ([2]; at 57.5 µM (top of the series)) -2.98% | Potency [3] | Potency [4] | Potency [5] | Potency [6] | Potency [7] | Potency [8] | Potency [9] | Potency [10] | Potency [12] | Potency [14] | Potency [15]
-33.5%: max response [2, 19]
-22.4%: max response [2, 18]

Oc1ccc(Cn2cc[nH]c2=S)cc1
-28.3%: max response [2, 18]
inactive: outcome [16] | outcome [1] | activity change, negative = inhibition ([2]; at 57.5 µM (top of the series)) -3.19% | Potency [3] | Potency [4] | Potency [5] | Potency [6] | Potency [7] | Potency [8] | Potency [9] | Potency [10] | Potency [11] | Potency [12] | outcome [13] | Potency [14] | Potency [15]
-29.9%: max response [2, 19]

COc1cc(C(O)CO)ccc1O (stereo not given)
inactive: outcome [1] | activity change, negative = inhibition ([2]; at 57.5 µM (top of the series)) -0.467% | Potency [3] | Potency [4] | Potency [5] | Potency [6] | Potency [7] | Potency [8] | Potency [9] | Potency [10] | Potency [11] | Potency [12] | outcome [13] | Potency [14] | Potency [15] | Potency [17]
-50.8%: max response [2, 18]
-49.3%: max response [2, 19]

O=C(O)c1ccccc1Nc1ccccc1
inactive: outcome [16] | outcome [1] | activity change, negative = inhibition ([2]; at 57.5 µM (top of the series)) 7.05% and 0.0171% | Potency [3] | Potency [4] | Potency [5] | Potency [6] | Potency [7] | Potency [8] | Potency [9] | Potency [10] | Potency [11] | Potency [12] | Potency [14] | Potency [15]
2.57% and -16.2%: max response [2, 18]
11.5% and -17.1%: max response [2, 19]

COc1cc(CC(=O)O)ccc1O
57.3%: max response [2, 19]
56.6%: max response [2, 18]
inactive: outcome [16] | outcome [1] | activity change, negative = inhibition ([2]; at 57.5 µM (top of the series)) -0.731% | Potency [3] | Potency [4] | Potency [5] | Potency [6] | Potency [7] | Potency [8] | Potency [9] | Potency [10] | Potency [11] | Potency [12] | outcome [13] | Potency [14] | Potency [15] | Potency [17]

O=C(O)c1cccnc1C(=O)O
12.5%: max response [2, 19]
inactive: outcome [16] | outcome [1] | activity change, negative = inhibition ([2]; at 57.5 µM (top of the series)) 1.68% | Potency [3] | Potency [4] | Potency [5] | Potency [6] | Potency [7] | Potency [8] | Potency [9] | Potency [10] | Potency [11] | Potency [12] | outcome [13] | Potency [14] | Potency [15]
9.96%: max response [2, 18]

CC(C)Cn1c(=O)n(C)c(=O)c2[nH]cnc21
8.87%: max response [2, 19]
8.14%: max response [2, 18]
inactive: outcome [16] | outcome [1] | activity change, negative = inhibition ([2]; at 57.5 µM (top of the series)) 2.93% | Potency [3] | Potency [4] | Potency [5] | Potency [6] | Potency [7] | Potency [8] | Potency [9] | Potency [10] | Potency [11] | Potency [12] | outcome [13] | Potency [14] | Potency [15] | Potency [17]

CC1CCN(CC[C@H]2CCCN2S(=O)(=O)c2cccc(O)c2)CC1
active: Potency [7] 12.6 µM | Potency [11] 8.91 µM
7.6% and -15.4%: max response [2, 18]
inactive: outcome [1] | activity change, negative = inhibition ([2]; at 57.5 µM (top of the series)) 5.39% and 1.08% | Potency [3] | Potency [4] | Potency [5] | Potency [9] | Potency [12] | outcome [13] | Potency [14] | Potency [15]
15.3% and -11.1%: max response [2, 19]

O=C(O)Cc1ccc(O)c(O)c1
inactive: outcome [16] | outcome [1] | activity change, negative = inhibition ([2]; at 57.5 µM (top of the series)) -0.0553% | Potency [4] | Potency [5] | Potency [7] | Potency [8] | Potency [9] | Potency [10] | Potency [12] | Potency [14] | Potency [15]
active: Potency [3] 7.94 µM
-14.9%: max response [2, 19]
-16.6%: max response [2, 18]

NS(=O)(=O)c1cccc2c1c([N+](=O)[O-])cc1nc(O)c(O)nc12
-22.6% and 10.1%: max response [2, 18]
inactive: outcome [16] | outcome [1] | activity change, negative = inhibition ([2]; at 57.5 µM (top of the series)) -1.05% and 1.23% | Potency [3] | Potency [4] | Potency [5] | Potency [8] | Potency [9] | Potency [10] | Potency [12] | outcome [13] | Potency [14] | Potency [15]
-22.6% and 7.26%: max response [2, 19]
active: Potency [11] 11.2 µM

c1ccc(C2CN3CCSC3=N2)cc1 (stereo not given)
inactive: outcome [1] | activity change, negative = inhibition ([2]; at 57.5 µM (top of the series)) 7.49% | Potency [3] | Potency [4] | Potency [6] | Potency [8] | Potency [9] | Potency [10] | Potency [12] | Potency [14] | Potency [15] | Potency [17]
10.3%: max response [2, 19]
0.909%: max response [2, 18]

COc1ccc(-c2ccc(N)[n+](CCCC(=O)O)n2)cc1
inactive: outcome [16] | outcome [1] | activity change, negative = inhibition ([2]; at 25.7 µM (top of the series)) -0.132% | Potency [3] | Potency [4] | Potency [5] | Potency [6] | Potency [7] | Potency [8] | Potency [9] | Potency [11] | Potency [12] | outcome [13] | Potency [14] | Potency [15] | Potency [17]
7.04%: max response [2, 19]
3.21%: max response [2, 18]

Cn1c(=O)c2[nH]c(C3CCCC3)nc2n(C)c1=O
26.8% and -11.4%: max response [2, 19]
10.8% and -10.7%: max response [2, 18]
inactive: outcome [16] | outcome [1] | activity change, negative = inhibition ([2]; at 57.5 µM (top of the series)) 11.7% and -0.538% | Potency [3] | Potency [4] | Potency [5] | Potency [6] | Potency [8] | Potency [9] | Potency [14] | Potency [15] | Potency [17]
